# Screening results: PubChem BioAssay, National Center for Advancing Translational Sciences (NCATS)
# Chronic BCR inh: chronic active BCR signaling inhibition; Potency, µM (doses to about 46.1 µM), most hits filed as inhibitors; ABC-DLBCL IkBa-CBG/CBR reporter, luminescence ratio, 4 h; 340,000 tested, 0.05% active; active = well fitted inhibition curve with a large enough effect in the signal ratio, with a control signal flat, not every such curve was filed as active; inconclusive = small, poorly fitted or top-dose-only effect, or effect the other way, or a change in a side signal; the % refers to the signal ratio
#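 TMD8 human ABC-DLBCL cells with doxycycline-inducible IκBα–green luciferase fusion and unfused red luciferase, in 0.5% FBS medium; compounds up to 46 uM, 4 h at 37C. Green/red luminescence ratio, filter-overlap corrected, fitted to concentration-response curves.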
# Giardia kill: kills Giardia lamblia | Giardia lamblia trophozoite viability | activity change, % at 7.66 µM, hits read low | 340,000 tested, 0.15% active | AID 540267; in the data active = activity change below about -80%; inconclusive = between about -30% and that limit;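 also: parasites exposed to compound for two days anaerobically before the ATP read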
#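 Giardia lamblia trophozoites (100 cells/well) were incubated with compounds for 48 h at 37 deg C under anaerobic conditions. Viability was read as ATP content by one-step luminescence after 15-30 min at room temperature.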
# RORgamma inh: ROR gamma (mouse) transcription inhibition. Potency, µM (series often up to 53.6 µM), most hits filed as inhibitors. Drosophila S2 Gal4-RORgamma UAS-luciferase reporter, 20 h. 310,000 tested, 5.4% active; also: nearly all actives have a fitted effect of over 60% in size
# Target sequence (P51450 whole entry, looked up, the tested form may be a part): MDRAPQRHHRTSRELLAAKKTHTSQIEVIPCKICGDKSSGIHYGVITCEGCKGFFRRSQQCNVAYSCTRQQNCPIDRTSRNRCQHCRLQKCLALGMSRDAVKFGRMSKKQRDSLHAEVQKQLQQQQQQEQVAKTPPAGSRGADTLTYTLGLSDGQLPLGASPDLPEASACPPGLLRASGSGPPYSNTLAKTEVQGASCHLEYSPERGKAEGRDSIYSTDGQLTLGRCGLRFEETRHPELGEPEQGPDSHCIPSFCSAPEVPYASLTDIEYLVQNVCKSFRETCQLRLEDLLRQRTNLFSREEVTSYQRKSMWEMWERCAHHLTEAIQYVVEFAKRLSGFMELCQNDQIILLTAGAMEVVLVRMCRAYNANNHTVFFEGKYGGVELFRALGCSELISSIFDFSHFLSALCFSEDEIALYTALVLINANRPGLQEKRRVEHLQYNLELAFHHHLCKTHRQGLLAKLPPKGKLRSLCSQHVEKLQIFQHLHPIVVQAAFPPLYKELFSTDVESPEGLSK
#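 Compounds are pin-transferred onto Drosophila Schneider cells expressing a copper-inducible Gal4–ROR gamma transactivation domain fusion. After 1 hr, copper sulfate is added to 700 uM final; luciferase is read 20 hr later.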
# Gal4-VP16 FLuc: counter-screen for ROR gamma inhibitors: Gal4-VP16 reporter; Drosophila S2 Gal4-VP16 UAS-luciferase, luminescence, 20 h; Potency, µM (highest dose often 53.6 µM), usual class: inhibitors; 310,000 tested, 3.5% active; AID 2546;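 also: Gal4-VP16 expression switched on by copper sulfate through the metallothionein promoter; nearly all actives have a fitted effect of over 50% in size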
# MCF10A rerep: inducers of DNA re-replication in MCF 10A breast cells. Potency, µM (highest dose often 46.1 µM), most hits filed as activators. 350,000 tested, 2.9% active. MCF 10A DNA re-replication, Hoechst nuclear intensity, 48 h; also: nearly all actives have a fitted effect of over 50% in size
# SW480 rereplic: DNA re-replication induction in SW480 cells; AID 624297; 340,000 tested, 1.8% active; Potency, µM (titrated, usually from 46.1 µM), most hits filed as activators; SW480 DNA re-replication, Hoechst DNA content imaging, 48 h; also: nearly all actives have a fitted effect of over 55% in size
#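 First, 250 cells per well were seeded. Next, compound or vehicle (23 nL) was pinned in, plates sat 48 hr at 37 C. Finally Hoechst was added for 40 min before fluorescence scanning.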
# Numbers stand for hits; – = inactive; ? = inconclusive; · = no result given; [ ] = dose if it differs, or a comment. Most compounds without a hit are left out; they make up all but 8.3% or so of the library. Unless noted, calls follow the shape of the dose curve; as a rule, active = well fitted curve in the direction sought with a large enough effect; inconclusive = small, poorly fitted or top-dose-only effect, or another doubt; inactive = no such curve, though single readings can be large; an effect the other way counts as inactive or inconclusive.
SMILES,Chronic BCR inh,Giardia kill,RORgamma inh,Gal4-VP16 FLuc,MCF10A rerep,SW480 rereplic
CN1CCN(NC(=O)CN2C(=O)/C(=C/c3ccccc3F)SC2=S)CC1,–,·,0.224µM,–,·,·
O=[N+]([O-])c1cccc(S(=O)(=O)Nc2nc3ccccc3nc2Nc2cccc(S(=O)(=O)N3CCCCC3)c2)c1,–,–,?,11µM,–,–
COc1ccc(C(=O)Nc2cc(-c3ccc(C)cc3)no2)cc1,–,–,3.16µM,–,?,–
COc1ccc(OCC(=O)Nc2ccccc2-c2ccccc2)cc1,–,–,–,–,?,?
Cc1ccc(S(=O)(=O)Nc2cccc(C(=O)NCc3cccnc3)c2)cc1F,–,–,·,·,2.9µM,6.5µM
COc1cccc2cc(-c3nc(Nc4cccc(C)c4)sc3C)c(=O)oc12,–,·,·,·,·,·
CC1=C(C2=C(C)C(C(C)C)C3=C(C(=O)C(O)C3O)C2O)C(O)C2=C(C(O)C(O)C2=O)C1C(C)C (stereo not drawn),·,·,–,–,·,·
Cc1ccnc(NC(=O)CCCOc2cc(=O)n(C)c3ccccc23)c1,?,–,?,–,14.6µM,7.31µM
O=C1c2ccccc2C(=O)N1CCCCN(C(=O)c1ccc(Cl)s1)c1ccc(Cl)cc1,–,–,8.9µM,5µM,–,–
COCCCN1C(=O)C2C(C(=O)Nc3cccc(Cl)c3)C3C=CC2(O3)C1C(=O)NC1CCCCC1 (stereo not drawn),–,–,–,–,–,–
CN(Cc1ccccc1)c1nc(CN2CCOCC2)nc2scc(-c3ccccc3)c12,?,–,10µM,?,?,–
COc1ccc(COc2cc(-c3cccc(OC)c3)nc3ccc(NC(=O)C(C)C)cc23)cc1,–,–,–,–,?,14.6µM
Cc1cc(C)cc(NC(=O)c2ccc([N+](=O)[O-])o2)c1,?,-95,?,?,3.3µM,?
CCCCC(C)(O)C/C=C/[C@H]1[C@H](O)CC(=O)[C@@H]1CCCCCCC(=O)O (stereo partly drawn),·,·,–,–,·,·
C#CCNC(=O)C1=C[C@H](c2ccc(C(F)(F)F)cc2)C[C@H](OCc2ccc(CO)cc2)O1,?,–,–,–,4.1µM,?
Cc1nc2ccc(NC(=O)CCS(=O)(=O)c3ccccc3)cc2s1,–,–,–,?,–,–
Cc1cc(Cl)ccc1NC(=S)NCC(C)C,?,–,4.47µM,7.08µM,–,–
CC(=O)Nc1ccc(OCC(O)Cn2c(C)nc3ccccc32)cc1 (stereo not drawn),–,–,?,7.9µM,–,–
CCOC(=O)c1c(S(=O)(=O)N2CCC(C(=O)Nc3ccc(C)cc3C)CC2)c(C)n(C)c1C,–,·,·,·,·,·
CN1Cc2c(N3CCOCC3)nc3sc(C(=O)c4ccc(Br)cc4)c(N)c3c2CC1(C)C,?,–,11µM,?,18µM,?
O=C(O)c1ccc(C(=O)Nc2cccc3cccnc23)cc1,·,–,·,·,·,·
Cc1ccc2nc(-c3ccc(NC(=O)CSc4nc(N)cc(=O)[nH]4)cc3)sc2c1,?,–,–,–,–,3.7µM
CCc1ccc(-c2csc(NC(=O)C3CC(=O)N(c4ccc5c(c4)OCCO5)C3)n2)cc1 (stereo not drawn),–,–,?,–,18µM,?
CNC(=S)Nc1ccc(Nc2ccccc2)cc1,–,–,11µM,–,–,–
COc1ccc(OC)c(C2NC(=O)NC(C)=C2C(=O)OCc2ccccc2)c1 (stereo not drawn),–,–,–,–,–,–
SMILES,Chronic BCR inh,Giardia kill,RORgamma inh,Gal4-VP16 FLuc,MCF10A rerep,SW480 rereplic
Cc1ccc(NC(=O)c2cc3ccccc3cc2O)cc1,?,–,–,?,?,–
COc1cc(NC(=O)Cn2cnc(S(=O)(=O)N3CCOCC3)c2)cc(OC)c1OC,–,–,–,–,–,–
Cc1nc2ccccc2c(=O)n1NS(C)(=O)=O,–,–,–,–,–,–
COc1ccc(NC(=O)c2cc3ccccc3cc2O)cc1,?,–,–,–,4.6µM,?
O=C(NCc1ccco1)C1CC(c2cc(C(F)(F)F)cc(C(F)(F)F)c2)=NO1 (stereo not drawn),?,–,–,–,6.5µM,13µM
CCOC(=O)C(C)Sc1nnc(-c2ccccc2O)n1-c1ccc(C)cc1 (stereo not drawn),–,–,3.16µM,5.62µM,–,–
Cc1ccc(NC(=O)CN(C)S(=O)(=O)c2ccc3[nH]c(=O)oc3c2)c(C)c1,?,–,–,–,–,–
O=S(=O)(c1ccc2c(c1)C(O)c1ccccc1CC2)C(F)(F)F (stereo not drawn),–,–,·,·,–,–
CC(=O)Nc1ccc(SCC(=O)NNC(=O)CN(C)S(=O)(=O)c2ccc(C)cc2)cc1,–,–,·,·,–,5.2µM
O=C(CSc1nnc(Nc2ccccc2)s1)NC1CCCC1,–,–,·,·,–,–
CCCC(C)NC(=S)NC(=O)c1cc(S(=O)(=O)N2CCOCC2)ccc1C (stereo not drawn),–,–,?,?,–,–
CCOc1cc(NC(=S)NCC2CCCO2)c(OCC)cc1NC(=O)c1ccccc1 (stereo not drawn),–,–,6.31µM,11.2µM,–,–
COc1ccc(S(=O)(=O)N2CCCCCC2)cc1N,–,–,–,–,–,–
C/C(CCc1ccc2c(c1)OCO2)=N\NC(=S)NC(C)C,?,–,2.2µM,4.5µM,–,–
CCN1CCN(c2ccc(S(=O)(=O)N3CCCCC3)cc2NC(=O)/C=C/c2ccc(OC)c(OC)c2)CC1,?,–,·,·,–,–
COC(=O)N/N=C(\C)c1ccco1,–,–,–,–,–,–
CCC(C)c1ccc(NC(=O)COC(=O)CCNC(=O)c2ccco2)cc1 (stereo not drawn),–,–,·,·,–,–
O=[N+]([O-])c1ccc(N/N=C/c2cccc(O)c2O)c(S(=O)(=O)N2CCOCC2)c1,–,?,–,–,–,4.11µM
COc1cc(C2C(C#N)=C(N)N(N(C)C)C3=C2C(=O)CC(C)(C)C3)ccc1O (stereo not drawn),–,–,–,–,–,–
CCOc1ccccc1OCCN1CCC(Cc2ccccc2)CC1,–,–,–,–,–,–
O=C(O)c1ccc(S(=O)(=O)NCC2CCCCC2)cc1,–,–,–,–,–,–
COc1ccccc1-n1cnnc1SCC(=O)NC1CCCC1,–,–,·,·,–,–
CCCCOc1ccc(CONS(=O)(=O)c2ccc(NC(C)=O)cc2)cc1Cl,?,–,–,–,21µM,–
NC(=O)c1ccsc1NC(=O)COC(=O)c1nc(Cl)ccc1Cl,?,–,·,·,–,–
COc1ccc(S(=O)(=O)Cc2ccc(C(=O)NCCCN(C)c3ccccc3)o2)cc1,–,–,?,–,–,–
COCc1cc(C)nc(SCc2nc3ccccc3c(=O)[nH]2)c1C#N,–,–,–,–,2.06µM,?
CCN(CC)CCn1c(=S)[nH]c2cc(C(=O)N3CC=C(c4ccccc4)CC3)ccc2c1=O,–,·,–,–,·,·
CCOC(=O)c1cnc(-n2nc(C)cc2C)nc1NC(C)c1ccccc1 (stereo not drawn),–,–,1.41µM,2.24µM,–,–
NC(=O)C(c1cccc(Cl)c1)c1ncc(C(F)(F)F)cc1Cl (stereo not drawn),–,–,–,–,–,–
